# Test results: PubChem BioAssay (NCATS)
# Records with an inconclusive call do not appear. Entries that show only a call come without a potency. The source made the active and inactive calls. Calls come from the whole dose curve; as a rule, active = well fitted curve in the direction sought with a large enough effect; inconclusive = small, poorly fitted or top-dose-only effect, or another doubt; inactive = no such curve, though single readings can be large; an effect the other way counts as inactive or inconclusive.
# Target: Papain (Carica papaya) (UniProt P00784)
# Sequence (P00784 whole entry, looked up): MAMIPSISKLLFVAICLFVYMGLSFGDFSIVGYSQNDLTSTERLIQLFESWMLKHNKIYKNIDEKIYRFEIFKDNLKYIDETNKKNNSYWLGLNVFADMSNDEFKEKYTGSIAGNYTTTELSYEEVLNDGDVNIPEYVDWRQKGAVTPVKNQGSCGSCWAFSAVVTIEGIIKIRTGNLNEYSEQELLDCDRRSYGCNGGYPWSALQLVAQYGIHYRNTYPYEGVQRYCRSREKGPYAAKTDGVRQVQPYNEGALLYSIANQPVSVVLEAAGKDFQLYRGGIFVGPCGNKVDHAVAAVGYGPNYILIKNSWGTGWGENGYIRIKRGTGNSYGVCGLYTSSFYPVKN
# Test: Primary qHTS assay for inhibitors of the protease papain (AID 1645873);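 note: papain turnover of Z-FR-AMC read as the AMC fluorescence gain over 10 min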
# Details: papain Z-FR-AMC cleavage, AMC fluorescence; series mostly up to 49.8 µM
# Potency is the fitted concentration of half-maximal effect.
row,SMILES,Potency
1,CCCCNc1cc(C(=O)O)cc(S(N)(=O)=O)c1Oc1ccccc1,20 µM (active)
2,CN1CCN(CCCN2c3ccccc3Sc3ccc(C(F)(F)F)cc32)CC1,inactive
3,CC(C)C[C@H](NC(=O)[C@@H](O)[C@H](N)Cc1ccccc1)C(=O)O,inactive
4,O=C(O)CCc1ccc(NCc2cccc(Oc3ccccc3)c2)cc1,inactive
5,Cc1cc2c(C(C)C)c(O)c(O)c(C=O)c2c(O)c1-c1c(C)cc2c(C(C)C)c(O)c(O)c(C=O)c2c1O,12.6 µM (active)
6,CCOC(=O)N1CCC(=C2c3ccc(Cl)cc3CCc3cccnc32)CC1,inactive

# Test system: not listed separately
# Test: Primary qHTS for inhibitors of nuclear receptor binding SET domain protein 2 (NSD2) in an isogenic RCH-ACV NSD2 p.E1099K mutant (9B) (AID 1645876); note: nearly all actives have a fitted effect of over 70% in size
# Details: RCH-ACV (leukaemia line) NSD2 E1099K (9B) viability, CellTiter-Glo, 72 h; series mostly up to 44.9 µM
row,SMILES,Potency
1,CC(C)c1onc(-c2c(Cl)cccc2Cl)c1COc1ccc(/C=C/c2cccc(C(=O)O)c2)c(Cl)c1,inactive
2,C[C@H](NC(=O)Cc1cc(F)cc(F)c1)C(=O)N[C@@H]1C(=O)N(C)c2ccccc2-c2ccccc21,inactive
3,COc1ccc2nc(S(=O)Cc3ncc(C)c(OC)c3C)[nH]c2c1 (centres undefined),inactive
4,c1ccc(-c2nn3c(c2-c2ccnc4cc(OCCN5CCOCC5)ccc24)CCC3)nc1,16.6 µM (active)
5,COc1ccccc1[C@H](c1cccc2ccccc12)[C@@](C)(C#N)C(=O)N1CCC(c2cccc(C(F)(F)F)c2)CC1,inactive
6,CCCCNc1cc(C(=O)O)cc(S(N)(=O)=O)c1Oc1ccccc1,inactive
7,CCOc1cc(N2CCC(O)CC2)ccc1Nc1ncc2c(n1)N(C)c1ccccc1C(=O)N2C,2.35 µM (active)
8,O=C1[C@H](Cc2ccc(O)cc2)N2C(=O)CCN(C(=O)NCc3ccccc3)[C@H]2CN1Cc1cccc2ccccc12,3.72 µM (active)
